Measured values as given in publication PMC4336329 (PLoS ONE, 2015).
Hit rate of the full screen: of about 310,000 compounds, about 14,000 (4.5%) showed an effect of 50% or more. The effect is printed as a negative number. This excerpt belongs to a sample that is enriched for strong results.

biological target: human ether-à-go-go-related gene (hERG) potassium channel (human, UniProt Q12809); test: primary screen, population patch clamp on CHO cells stably expressing hERG; higher = less effect of the substance
Sequence (Q12809 whole entry, looked up): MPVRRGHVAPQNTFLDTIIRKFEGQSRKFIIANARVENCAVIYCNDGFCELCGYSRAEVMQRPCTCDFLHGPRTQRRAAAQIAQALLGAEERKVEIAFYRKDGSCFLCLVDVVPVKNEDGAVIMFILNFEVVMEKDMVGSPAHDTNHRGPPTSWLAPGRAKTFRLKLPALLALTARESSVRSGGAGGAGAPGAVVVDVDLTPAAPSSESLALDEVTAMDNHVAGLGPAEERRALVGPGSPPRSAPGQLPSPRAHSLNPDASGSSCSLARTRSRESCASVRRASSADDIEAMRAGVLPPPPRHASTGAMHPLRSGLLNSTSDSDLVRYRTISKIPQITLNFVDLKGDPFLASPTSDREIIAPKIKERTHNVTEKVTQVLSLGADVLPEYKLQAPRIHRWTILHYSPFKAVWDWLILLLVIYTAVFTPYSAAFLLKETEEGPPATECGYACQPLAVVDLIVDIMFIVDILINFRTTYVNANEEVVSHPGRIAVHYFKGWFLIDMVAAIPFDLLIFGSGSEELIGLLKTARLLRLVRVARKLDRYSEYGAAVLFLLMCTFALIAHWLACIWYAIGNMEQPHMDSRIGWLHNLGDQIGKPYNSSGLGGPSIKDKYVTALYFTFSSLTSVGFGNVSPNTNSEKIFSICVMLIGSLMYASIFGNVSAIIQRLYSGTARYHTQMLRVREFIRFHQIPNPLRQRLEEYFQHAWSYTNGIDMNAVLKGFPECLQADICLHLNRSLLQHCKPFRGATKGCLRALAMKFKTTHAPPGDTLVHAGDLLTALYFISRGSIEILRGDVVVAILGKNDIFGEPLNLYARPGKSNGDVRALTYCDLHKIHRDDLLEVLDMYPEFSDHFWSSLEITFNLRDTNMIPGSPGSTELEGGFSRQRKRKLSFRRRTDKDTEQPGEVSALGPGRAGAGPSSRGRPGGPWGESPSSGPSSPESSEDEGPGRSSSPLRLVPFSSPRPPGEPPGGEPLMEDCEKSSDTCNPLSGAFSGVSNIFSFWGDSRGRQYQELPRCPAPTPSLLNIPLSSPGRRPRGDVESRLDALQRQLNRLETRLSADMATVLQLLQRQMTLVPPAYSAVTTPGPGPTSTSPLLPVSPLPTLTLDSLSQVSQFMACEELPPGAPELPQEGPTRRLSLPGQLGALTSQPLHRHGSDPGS
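Note: peak tail current of the secondary pulse compared with the same well before compound.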

Point of comparison: `CCCOc1ccc(-c2nc(=S)[nH][nH]2)cc1`, “hERG current change (%, negative = inhibition) at 10uM” value 20.1%. Against it:
- COc1ccccc1NS(=O)(=O)c1cccc(C(=O)NCc2ccccn2)c1 — lower, 13.2%
- CCOc1nc(C)ccc1-c1noc(-c2ccccc2OC)n1 — lower, 12.7%
- CCCC12CN3CC(C)(CN(C1)C3c1ccco1)C2=O (stereo not shown) — lower, -4.64%
- CCOc1ncccc1C(=O)NCCc1ccc(Cl)cc1 — lower, -5.75%
- CC(=O)CC(C)(C)Nc1nc2cc([N+](=O)[O-])ccc2o1 — lower, 0.0382%
- COc1cc(NC(=O)c2ccc3snnc3c2)cc(OC)c1 — lower, 13.5%
- CCOCc1nnc(NC(=O)C2CC(=O)N(C3CCCC3)C2)s1 (stereo not shown) — lower, 4.92%
- COc1ccc(/C=C/c2nc(-c3ccccc3O)n[nH]2)cc1OC — lower, 12.1%
- CCOC(=O)Nc1c(O)ccc2oc(C)c(-c3ccccc3)c12 — lower, -1.49%
- O=C(Nc1ccc2nsnc2c1)N1CCCCC1 — higher, 22.2%
- CCOCCn1c(CN2CCN(c3ccc(OC)cc3)CC2)nc2c1c(=O)n(C)c(=O)n2C — lower, -41.2%
- COCCn1c(CN2CCN(c3cccc(Cl)c3)CC2)nc2c1c(=O)n(C)c(=O)n2C — lower, -53.9%
- COCCn1c(CN2CCN(c3ccccc3)CC2)nc2c1c(=O)n(C)c(=O)n2C — lower, -13.8%
- CCOCCn1c(CN2CCN(c3ccccc3)CC2)nc2c1c(=O)n(C)c(=O)n2C — lower, -22.1%
- CCOCCn1c(CN2CCN(C)CC2)nc2c1c(=O)n(C)c(=O)n2C — lower, 3.97%
- Cn1c(=O)c2c(nc(CN3CCN(c4ccccc4)CC3)n2CCN2CCOCC2)n(C)c1=O — lower, -21.7%
- CCOCCn1c(CN2CCN(c3ccc(F)cc3)CC2)nc2c1c(=O)n(C)c(=O)n2C — lower, -56.2%
- CCCCn1c(CN2CCN(c3ccc(F)cc3)CC2)nc2c1c(=O)n(C)c(=O)n2C — lower, -25%
- CCOCCn1c(CN2CCN(c3cccc(Cl)c3)CC2)nc2c1c(=O)n(C)c(=O)n2C — lower, -55%
- CC(C)Cc1nnc(NC(=O)CN2C(=O)NC3(CC(C)CC(C)(C)C3)C2=O)s1 (stereo not shown) — lower, -20.5%
- CN1C[C@@H]2C(c3ccccc3)C3(c4ccccc4)CC2(C3)[C@H]1c1ccccc1 (stereo partly shown) — lower, -25.7%
- CC(C)(C)c1ccc(-c2nnc(NC(=O)c3ccccc3)s2)cc1 — lower, -13.6%
- COc1ccc(C(=O)COC(=O)/C=C/c2ccccc2)cc1 — lower, 6.99%
- CN(C)S(=O)(=O)c1ccc(NC(=O)COC(=O)CC2CC3CCC2C3)cc1 (stereo not shown) — lower, -9.56%
- O=C(CSc1n[nH]c(-c2ccncc2)n1)NCCc1ccccc1 — lower, 13.2%
- Cc1ccc(N2C(=O)CC(Nc3ccc(Cl)c(S(=O)(=O)N(C)C)c3)C2=O)c(C)c1 (stereo not shown) — lower, -4.31%
- CN(C)S(=O)(=O)c1cc(NC2CC(=O)N(c3ccc(F)cc3)C2=O)ccc1Cl (stereo not shown) — lower, -51.1%
- Cc1ccc(NC2CC(=O)N(c3ccc(C)cc3)C2=O)cc1 (stereo not shown) — lower, -0.727%
- COc1cc(C(=O)NCCc2cn3ccc(C)cc3n2)cc(OC)c1OC — lower, -27%
- CCN(CC)CCCNC(=O)Cn1nc(-c2ccccc2)ccc1=O — lower, -24.4%
- O=C(Cn1nc(-c2ccccc2)ccc1=O)N1CCOCC1 — lower, -6.25%
- O=C(Cn1nc(-c2ccccc2)ccc1=O)N1CCCCC1 — lower, -61.6%
- CCN(CC)CCCNC(=O)CCn1nc(-c2ccccc2)ccc1=O — lower, -56.8%
- CCN(CC)CCNC(=O)CCn1nc(-c2ccc(Cl)cc2)ccc1=O — lower, -34.4%
- O=C(CCn1nc(-c2ccccc2)ccc1=O)NCCCN1CCCCCC1 — lower, -73%
- CC1CCCN(CCCNC(=O)CCn2nc(-c3ccccc3)ccc2=O)C1 (stereo not shown) — lower, -39%
- CC1CCCC(C)N1CCNC(=O)CCn1nc(-c2ccccc2)ccc1=O (stereo not shown) — lower, -46.8%
- CCCCN(C)CCCNC(=O)CCn1nc(-c2ccccc2)ccc1=O — lower, -52.9%
- CCCCNC(=O)CCn1nc(-c2ccccc2)ccc1=O — lower, -40%
- CCCN1CCN(CCCNC(=O)CCn2nc(-c3ccccc3)ccc2=O)CC1 — lower, -47.4%
- O=C(CCn1nc(-c2ccccc2)ccc1=O)N1CCCC1 — lower, -45%
- O=C(CN1C(=O)C2CC=CCC2C1=O)Nc1nnc(C2CC2)s1 (stereo not shown) — lower, 6.01%
